An excerpt weighted towards active compounds, which were near 3.6% of everything screened.
Hsp90 Hop PPI = changes Hsp90-Hop TPR2A binding signal, up or down; AlphaScreen TPR2A-His6 binding biotin-Hsp90 C-terminal peptide; 0.44% of 71,000 active; Potency, µM (highest dose often 57 µM), for inactives: top-dose activity change, negative = inhibition; AID 595; active = well fitted curve in either direction with a large enough effect; inconclusive = small, poorly fitted or top-dose-only effect, or another doubt; note: % is set by controls: 0 for no effect and ±100 for the full control effect
CRE Fsk mod = CRE-bla signaling modulation under forskolin stimulation. CHO CRE-bla reporter (cAMP response element driving beta-lactamase), forskolin EC10, beta-lactamase ratio. Potency, µM (highest dose often 38.2 µM), for inactives: at the highest dose activity change, negative = inhibition, actives largely listed as activators. 2.5% of 71,000 active. AID 662; active = well fitted activation curve with a large enough effect in the signal ratio, with a control signal flat, not every such curve was filed as active; inconclusive = small, poorly fitted or top-dose-only effect, or effect the other way, or a change in a side signal; the % refers to the signal ratio; note: % of control where 0% means no effect
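Beta-lactamase reporter under a cAMP responsive element in CHO cells; compounds tested in titration series against EC10 NKH 477, 3 h at 37 °C. Read-out: CCF4 FRET ratio 460nm/530nm (excitation 405nm) giving %Activity, fitted to AC50.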
IkB sig inh = inhibitors of IkB signaling in ABC-DLBCL cells. Potency, µM (doses to about 57.1 µM), for inactives: at the highest dose IkBa stabilization activation. AID 445. ABC-DLBCL IkBa-CBG/CBR dual luciferase ratio, 4 h; response scale: scaled: untreated 0%, proteasome inhibitor 100%. 0.04% of 110,000 active; active = well fitted curve in the direction sought with a large enough effect in the signal ratio, not every such curve was filed as active; inconclusive = small, poorly fitted or top-dose-only effect, or a change in a side signal; the % refers to the signal ratio;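 note: the direction sought is a rising ratio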
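In this assay, an IκBα–CBG68 fusion accumulates when IKK-driven degradation is blocked; native CBR normalizes for cell number. OCI-Ly3 cells were treated 4 h with compound and doxycycline, then green and red light read after Chroma-Glo addition.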
ALOX15 inhib = blocks human 15-lipoxygenase activity; purified 15hLO-1, xylenol orange hydroperoxide absorbance; P16050; 1.4% of 74,000 active; AID 887; Potency, µM (top dose mostly 57.1 µM), for inactives: at the highest dose activity change, negative = inhibition, most hits filed as inhibitors; note: % is set by controls: 0 for no effect and ±100 for the full control effect; nearly all actives have a fitted effect of over 55% in size
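40 nM 15hLO-1 + cpd, 15 min RT; start w/ 50 uM AA (final), 6 min RT; stop/detect w/ 200 uM XO + 300 uM Fe(II) in 50 mM H2SO4, 30 min; A573/A405. Buffer 25 mM Hepes pH 7.5, 0.01% Triton X-100. No-enzyme wells as negative control.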
Tau fil binding = tau filament binding; Potency, µM (doses to about 57.1 µM), without a hit: at the top dose activity change, negative = inhibition; recombinant tau filaments, thioflavin S fluorescence, 15 h; filaments grown with octadecylsulfate alongside compound; 2% of 71,000 active;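 note: % is set by controls: 0 for no effect and ±100 for the full control effect; actives lower thioflavin S fluorescence by blocking filaments or displacing dye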
Target sequence (P10636 whole entry, looked up): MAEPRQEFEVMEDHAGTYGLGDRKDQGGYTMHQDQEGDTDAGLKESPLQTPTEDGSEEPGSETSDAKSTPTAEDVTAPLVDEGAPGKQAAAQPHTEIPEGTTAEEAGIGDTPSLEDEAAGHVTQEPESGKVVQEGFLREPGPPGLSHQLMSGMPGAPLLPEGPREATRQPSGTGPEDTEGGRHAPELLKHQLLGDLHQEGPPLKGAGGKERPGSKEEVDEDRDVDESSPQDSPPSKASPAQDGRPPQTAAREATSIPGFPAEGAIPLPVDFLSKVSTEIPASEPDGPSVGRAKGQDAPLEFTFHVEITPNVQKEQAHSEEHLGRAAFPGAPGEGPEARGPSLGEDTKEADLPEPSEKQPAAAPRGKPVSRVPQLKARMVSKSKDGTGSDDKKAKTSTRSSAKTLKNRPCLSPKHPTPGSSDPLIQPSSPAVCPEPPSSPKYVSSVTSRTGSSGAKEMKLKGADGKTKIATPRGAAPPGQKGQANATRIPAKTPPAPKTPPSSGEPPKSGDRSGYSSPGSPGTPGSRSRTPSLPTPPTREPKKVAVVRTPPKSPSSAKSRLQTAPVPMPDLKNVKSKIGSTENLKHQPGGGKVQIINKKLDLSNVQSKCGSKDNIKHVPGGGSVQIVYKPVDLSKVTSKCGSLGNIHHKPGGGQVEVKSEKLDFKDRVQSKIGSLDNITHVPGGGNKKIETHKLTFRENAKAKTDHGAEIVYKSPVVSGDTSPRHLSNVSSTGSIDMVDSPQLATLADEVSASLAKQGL
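Quantitative HTS: thioflavine S signal from ODS-induced tau filaments, excited at 450 nm, emission 510 nm. Conditions: 1 uM tau, 30 uM ODS, 15 h at 37 C, pH 7.4.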
The depositor's hits bear a star; i = inactive; ? = inconclusive; . = no result given; ! = not confirmed by another sample; [ ] = dose if it differs, or a comment. Unless noted, calls come from the whole dose curve; as a rule, active = well fitted curve in the direction sought with a large enough effect; inconclusive = small, poorly fitted or top-dose-only effect, or another doubt; inactive = no such curve, though single readings can be large; an effect the other way counts as inactive or inconclusive. Potency is the fitted concentration of half-maximal effect.

SMILES | Hsp90 Hop PPI | CRE Fsk mod | IkB sig inh | ALOX15 inhib | Tau fil binding
COC(=O)c1cc(NS(=O)(=O)c2cc(Br)cc3c2N(C(C)=O)CC3)cc(C(=O)OC)c1 | . | . | -1% | . | .
COC(c1ccccc1Br)C(C)/C=C/CCO (stereo unspecified) | . | . | . | 1.6µM* | .
CCC(=O)N1CCc2cc(S(=O)(=O)NC(C(=O)NCCc3ccc(OC)c(OC)c3)C(C)C)ccc21 (stereo unspecified) | . | . | 0% | . | .
O=C(NC1CCCCC1)c1ccc2c(c1)sc1nc(-c3ccccc3)cn12 | . | . | 2% | . | .
COCCN(CCOC)c1nc(C)nc2c1nc(-c1ccccc1)n2CC1CCN(C)CC1 | -1% | 12% | . | 3% | 12%
COc1ccc(-c2nc3ccccc3n3c(-c4ccc(OC)cc4)c4c(=O)n(C)c(=O)n(C)c4c23)cc1 | . | . | -2% | . | .
Cc1ccccc1Cn1cc(CCC(=O)NCc2cccc(Br)c2)c2ccccc21 | . | . | -1% | . | .
Cc1cc(=O)n(CC(=O)Nc2ccc([N+](=O)[O-])cc2)c(-n2nc(C)cc2C)n1 | . | . | -2% | . | .
COc1cc(-c2nnc(COc3ccc4cc(Br)ccc4c3)o2)cc(OC)c1OC | 3% | 2.5µM* | 1% | 1% | i
COC(=O)C1CCN(C(c2cc(OC)c(OC)c(OC)c2)c2sc3nc(C)nn3c2O)CC1 (stereo unspecified) | -1% | 13µM* | -2% | -6% | -20%
COc1ccc2nc(SCC(=O)Nc3ccc(S(=O)(=O)N4CCCC4)cc3)c(C#N)cc2c1 | -5% | 9% | 3% | -1% | 25%
CCOc1ccc(Nc2cc(C)nc(N3CCOCC3)n2)cc1 | ? | -4% | 0% | -20% | -10%
O=C(CSc1nnc(C2COc3ccccc3O2)o1)Nc1nccs1 (stereo unspecified) | 13µM* | -10% | 8% | 88% | -2%
COc1cccc(Nc2cc(C)nc3nc(-c4ccc(Cl)cc4)nn23)c1 | . | . | 11% | . | .
O=c1c2cccc3c2c(nn1CN1CCOCC1)-c1ccccc1-3 | -3% | 13µM* | 1% | 2% | -12%
Cc1cccc(NC(=O)CN2C(=O)COc3ccc(Cl)cc32)c1 | ? | -9% | ? | 5µM* | -7%
CN1CCc2c(sc(/N=C/c3cccs3)c2C(N)=O)C1 | -7% | 10µM* | 0% | ? | i
CCN1c2ccccc2-c2nc3ccccc3n2C1c1ccncc1 (stereo unspecified) | 10% | ? | ? | -1% | -1%
O=S(=O)(c1ccc(OC(F)(F)F)cc1)N1CCC(c2nnnn2-c2ccc(F)cc2)CC1 | . | . | 1% | . | .
Cc1cc2ccccc2n1CCNC(=O)COc1ccccc1 | -1% | 10µM* | -4% | -12% | 6%
O=C(O)c1ccccc1N[C@H](c1ccccc1)c1ccc2cccnc2c1O | -15%[11 µM] | 23%[7.6 µM] | 7%[11.4 µM] | -15%[11.4 µM] | -1%[11.4 µM]
CC1=CC(C)(C)N2C(=O)C3(SCC(=O)N3c3ccc(O)cc3)c3cc(C)cc1c32 (stereo unspecified) | -7% | ? | ? | -22% | 46%
CCn1c(CN2CCCCC2)nc2cc(NC(=O)COc3ccc([N+](=O)[O-])cc3)ccc21 | . | . | 1% | . | .
COCCn1c(SCC(=O)Nc2ccc(Br)cc2)nc2c([nH]c3ccccc32)c1=O | . | . | 3% | . | .
CCC(C)Sc1nc2c(cnn2-c2ccccc2)c(=O)[nH]1 (stereo unspecified) | 0% | -3% | 0% | 5% | -10%
SMILES | Hsp90 Hop PPI | CRE Fsk mod | IkB sig inh | ALOX15 inhib | Tau fil binding
Cc1ccc(CNC(=O)Cn2ccn(-c3ccc(F)c(F)c3)c(=O)c2=O)cc1 | . | . | 0% | . | .
COc1cccc(-c2cn3nc(C)c(C)nc3n2)c1 | -3% | ? | ? | -8% | 10µM*
CC(C)CN(C(=O)c1ccc(=O)n(C)n1)c1nc2ccccc2s1 | ? | 4% | 1% | -25% | 25µM*
C=CC(C1=CC(=O)C(OC)=CC1=O)c1ccc(OC)cc1 (stereo unspecified) | . | . | . | 7.9µM* | .
Oc1ccc(CNc2ccc(F)cc2)c2cccnc12 | 7.9µM* | -6% | ? | 3% | -18%
CCOC(=O)c1c(C)[nH]c2cc(Br)c(O)cc12 | -2% | 10µM* | -2% | -14% | -3%
CN(C)c1ccc(C2(c3ccc(N(C)C)cc3)OC(=O)c3cc(N(C)C)ccc32)cc1 | 2.5µM* | ? | 1% | 0% | 15%
COc1ccc(NC(=O)N(Cc2cc3cc(OC)ccc3[nH]c2=O)CC2CCCO2)cc1 (stereo unspecified) | -7% | 15% | ? | 20µM* | 9%
CCCCCn1c(N)c(C#N)c2nc3ccccc3nc21 | 26% | 10µM* | 8% | -11% | -13%
CN(C)S(=O)(=O)c1ccc(NS(=O)(=O)/C=C/c2ccccc2)cc1 | 2% | 12% | 0% | -8% | -4%
CN(C)CCCN1c2ccccc2Sc2ccccc21 | -8%[26 µM] | ? | 3%[25.6 µM] | -7% | 10µM*
CCOc1ccc(-c2nonc2NC(=O)c2ccccc2C)cc1 | . | . | 0% | . | .
CN1C[C@@H](O)[C@@H](O)[C@@H](O)[C@@H]1CO | -2% | 0% | -3% | . | -2%
Cc1ccc([N+](=O)[O-])cc1S(=O)(=O)N(C)C | . | . | . | 25µM*! | .
COc1ccc(C2Nc3ccccc3C(=O)N2Cc2ccco2)cc1COc1ccc(NC(C)=O)cc1 (stereo unspecified) | ? | 13% | 18% | 16µM* | 112%
CCCCc1cc(=O)oc2cc(C)c(CN3CCCC3)c(O)c12 | -9% | 0% | 3% | 13µM* | 20µM*
CC1=C(C(=O)Nc2ccccc2)C(c2ccco2)C(C#N)=C(SCC(=O)OC(C)C)N1 (stereo unspecified) | 8% | ? | ? | -23% | 17%
O=C(Nc1ccc2c(c1)OCO2)C1CCN(S(=O)(=O)c2cccs2)CC1 | -26% | 3.2µM* | 0% | -3% | 13µM*
COc1ccc2c(c1)c1c(c(=O)n(Cc3ccccc3)c(=O)n1Cc1ccccc1)n2C | . | . | 0% | . | .
CCCc1ccc2c(N)c(C#N)sc2n1 | 8% | 10µM* | -2% | -8% | -5%
c1ccc(CNc2nc3ccccc3n3cnnc23)nc1 | -3% | 13µM* | -1% | 8% | -13%
COc1ccc2nc(S(=O)Cc3ncc(C)c(OC)c3C)[nH]c2c1 (stereo unspecified) | -3%[26 µM] | 5µM* | 7%[25.6 µM] | -23%[25.6 µM] | 1%[25.6 µM]
CC(=O)c1cccc(NC2c3ccccc3C(=O)N2Cc2ccc3c(c2)OCO3)c1 (stereo unspecified) | -3%[2.3 µM] | 10% | -2% | -6% | 2%
COc1ccc(CNc2cc(-c3ccccc3Cl)ncn2)c(OC)c1 | -2% | ? | -1%[11.4 µM] | -1% | 4%

Bioassay records: PubChem, National Center for Advancing Translational Sciences (NCATS)
